This passage reports outcome results from PubChem BioAssay (EPA / NIEHS).

Molecules are shown by their SMILES. Results filed as inconclusive are left out. Calls of active or inactive are those of the source. The calls were made as follows: active = hit-call score of the fitted dose curve at least 0.9, where 1 is the maximum; inconclusive = response in the unintended direction; inactive = score below 0.9.

Sequence of Cytochrome P450 2C19 (Homo sapiens) (P33261 whole entry, looked up): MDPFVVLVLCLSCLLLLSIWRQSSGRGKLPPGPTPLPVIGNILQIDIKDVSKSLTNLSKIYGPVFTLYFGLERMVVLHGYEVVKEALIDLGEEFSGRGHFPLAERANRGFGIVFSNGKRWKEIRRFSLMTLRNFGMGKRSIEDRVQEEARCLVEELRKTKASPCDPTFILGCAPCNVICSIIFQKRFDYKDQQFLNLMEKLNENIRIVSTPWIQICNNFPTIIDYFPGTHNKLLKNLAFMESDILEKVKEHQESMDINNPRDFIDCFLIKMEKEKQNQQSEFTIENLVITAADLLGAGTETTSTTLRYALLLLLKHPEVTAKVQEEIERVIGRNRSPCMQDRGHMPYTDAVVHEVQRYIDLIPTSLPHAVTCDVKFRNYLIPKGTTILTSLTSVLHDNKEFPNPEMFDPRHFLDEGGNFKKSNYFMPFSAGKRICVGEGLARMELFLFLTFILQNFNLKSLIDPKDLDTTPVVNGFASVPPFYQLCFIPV

Read-out in this experiment: Cytochrome P450 2C19 (Homo sapiens) (UniProt P33261)
The experiment can be described thus: CLD_CYP2C19_24hr: CellzDirect (CLD) Gene Expression Assay for xenobiotic metabolism (CYP2C19) at 24 hours (AID 2283687).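 Also: activity means mRNA induction above DMSO vehicle baseline.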 The procedure: CLD_24hr is a cell-based, multiplexed-readout assay that uses hepatocyte, a human liver primary cell, with measurements taken at 24 hours after chemical dosing in a 96-well plate.CLD_CYP2C19_24hr is one of 16 assay component(s) measured or calculated from the CLD_24hr assay. It is designed to make measurements of mRNA induction, a form of inducible reporter, as detected with chemiluminescence signals by Quantitative Nuclease Protection Assay (qNPA) technology.Data from the assay component CLD_CYP2C19_24hr was analyzed at the endpoint, CLD_CYP2C19_24hr, in the positive analysis fitting direction relative to DMSO as the negative control and baseline of activity. Using a type of inducible reporter, gain-of-signal activity can be used to understand changes in the reporter gene as they relate to the gene CYP2C19. Furthermore, this assay endpoint can be referred to as a primary readout. To generalize the intended target to other relatable targets, this assay endpoint is annotated to the cyp intended target family, where subfamily is xenobiotic metabolism.
Human hepatocyte cultures were treated daily for two consecutive days with fresh dosing solutions containing appropriate concentrations of the 320 ToxCast chemicals (chemical identities were blinded to CellzDirect and other ToxCast collaborators), vehicle control (0.2% DMSO), and positive control inducers as summarized in Table 1. Due to the large number of treatment groups and chemicals examined, the ToxCast chemicals were divided into two groups (spanning two independent cultures of hepatocytes from separate donor preparations (Hu778: ToxCast plates 1 and 2; Hu776: ToxCast plates 3 and 4). Each preparation of human hepatocyte cultures was treated with respective vehicle control, medium only control, set of six positive controls/reference chemicals for the five hepatic receptor pathways, and a subset of eight of the ToxCast chemicals (indoxacarb, pyrithiobac-sodium, norflurazon, cyhalofop-butyl, methomyl, thiram, acetochlor, and propiconazole). These replicate data, coupled with internal replicates designed within the blinded ToxCast chemical library, provided additional data to evaluate interindividual differences between hepatocyte preparations and their potential impact on chemical profiles.Cell morphology and integrity were evaluated using phase-contrast microscopy as an indicator of hepatocyte cell health (Tyson & Green, 1987). Cultures for each treatment group (i.e., media, vehicle [0.2% DMSO], positive control inducers [multiple concentrations], and the ToxCast chemicals [multiple concentrations]) were observed and cell morphology was assessed relative to vehicle control cultures at each harvest time point (0, 6, 24, or 48 h). […] Images were evaluated at the conclusion of the study to assess changes in cell integrity and account for the effects of chemical exposure on uncharacteristic changes in concentration-dependent gene expression profiles. The results from these determinations of apparent cytotoxicity were annotated (yes/no) alongside the corresponding qNPA data for reference.At the conclusion of each treatment period, hepatocyte cultures (96-well) were washed with 1 volume of HBSS, lysed by addition of 25 ul ArrayPlate lysis buffer (HTG, Tucson, AZ), and 70 ul/well of Denaturation Oil, denatured by incubation at 95C for 10 min, and frozen at approximately -70C until analysis by nuclease protection assay (qNPA) (Roberts et al., 2007). For qNPA analysis, cell lysates were thawed at 50C for approximately 30 min, qNPA probes were added, and samples were incubated at 95C for 10 min to begin the detection process by denaturing the target RNA, dissociating the duplexes and secondary structure hybridization. At the conclusion of the hybridization period, S1 nuclease reagent was added to each sample to digest all nonprotected nucleotides at 50C for 60-90 min. […]
Regarding `CCCSP(=O)(OCC)SCCC`, the result was inactive. Regarding `CCc1cccc(C)c1N(C(=O)CCl)C(C)COC` (stereo not given), the compound was classed as inactive. Regarding `CCCCOC(=O)[C@@H](C)Oc1ccc(Oc2ccc(C#N)cc2F)cc1`, the compound was called inactive. Consider `CSc1nc(NC(C)C)nc(NC(C)C)n1`, for which the call was inactive.

On to `CCCSP(=O)(OCC)Oc1ccc(Br)cc1Cl` (stereo not given), for which the compound was classed as inactive.

For the compound `CCOP(=S)(OCC)OC(Cl)C(Cl)(Cl)Cl` (stereo not given), the compound was called inactive.

In the case of `Cc1ccn2nc(S(=O)(=O)Nc3c(F)cccc3F)nc2n1`, the compound was called inactive. Next, `COc1ccc(C(=CC(=O)N2CCOCC2)c2ccc(Cl)cc2)cc1OC`: “inactive”; `CCOC(=O)CC(SP(=O)(OC)OC)C(=O)OCC` (stereo not given): “inactive”; `S=C1NCCN1`: “inactive”. Next, `CCNc1nc(Cl)nc(NC(C)(C)C#N)n1`: “inactive”; `CC(=NC#N)N(C)Cc1ccc(Cl)nc1`: “inactive”; `CCOP(=S)(OCC)Oc1ccc2c(C)c(Cl)c(=O)oc2c1`: “inactive”. Next, `CN1COCN(Cc2cnc(Cl)s2)C1=N[N+](=O)[O-]`: “inactive”; `COP(=O)(OC)SCn1c(=O)oc2cc(Cl)cnc21`: “inactive”. With `CCc1cnc(C2=NC(C)(C(C)C)C(=O)N2)c(C(=O)O)c1` (stereo not given), the outcome was inactive. As for `CCOP(=S)(Oc1cnc(C(C)(C)C)nc1)OC(C)C` (stereo not given), the compound was called inactive.

As to `COc1cc(OC)nc(Sc2cccc(Cl)c2C(=O)O)n1`, the call was inactive.

On to `CCCCOC(=O)c1ccccc1C(=O)O`, for which the result was inactive.

As for `Cc1nn(-c2cc(NS(C)(=O)=O)c(Cl)cc2Cl)c(=O)n1C(F)F`, the outcome was inactive. As to `CCOP(=S)(OCC)Oc1cc(C)nc(C(C)C)n1`, the compound was classed as inactive. As to `CCOP(=O)(SC(C)CC)N1CCSC1=O` (stereo not given), the result was inactive. Under `CCCCSP(=O)(SCCCC)SCCCC` stands “inactive”. Next, `CSc1nnc(C(C)(C)C)c(=O)n1N`: “inactive”; `O=C(O)c1cc(Oc2ccc(C(F)(F)F)cc2Cl)ccc1[N+](=O)[O-]`: “inactive”; `CN(C)NC(=O)CCC(=O)O`: “inactive”.

In the case of `COc1cccc(C(=O)NN(C(=O)c2cc(C)cc(C)c2)C(C)(C)C)c1C`, the outcome was inactive. For `CNC(=O)Oc1cccc2c1OC(C)(C)O2`, the result was inactive.

Take `CN(C)C(=O)Nc1cccc(C(F)(F)F)c1`: the compound was classed as inactive.

As for `COP(=O)(OC)OC(Br)C(Cl)(Cl)Br` (stereo not given), the outcome was inactive.

In the case of `CC(C)[C@H](C(=O)O[C@H](C#N)c1cccc(Oc2ccccc2)c1)c1ccc(Cl)cc1`, the result was inactive. Next, `O=c1ccc(=O)[nH][nH]1`: “inactive”; `CNC(=O)ON=C(SC)C(=O)N(C)C`: “inactive”; `CC(C)N(C(=O)SCC(Cl)=C(Cl)Cl)C(C)C`: “inactive”. Next, `CN(C)[C@@H]1C(=O)C(C(N)=O)=C(O)[C@@]2(O)C(=O)C3=C(O)c4c(O)cccc4[C@@](C)(O)[C@H]3[C@H](O)[C@@H]12`: “inactive”; `CCOP(=O)(NC(C)C)Oc1ccc(SC)c(C)c1` (stereo not given): “inactive”.

As for `CC1=NNC(=O)N(/N=C/c2cccnc2)C1`, the call was inactive. With `C=C(C)[C@H]1Cc2c(ccc3c2O[C@@H]2COc4cc(OC)c(OC)cc4[C@@H]2C3=O)O1`, the result was inactive. For `CC(C)=CC1C(C(=O)OCN2C(=O)C3=C(CCCC3)C2=O)C1(C)C` (stereo not given), the result was inactive. Under `CCOC(=O)COc1cc(-c2nn(C)c(OC(F)F)c2Cl)c(F)cc1Cl` stands “inactive”.
